From PubChem BioAssay AID652105 (National Center for Advancing Translational Sciences (NCATS), 2013)
The campaign covered roughly 330,000 compounds. About 4,100 (1.2%) were called active. Not shown: some 2% with an inconclusive outcome. Rule for the calls: active = max response of -50% or lower; inconclusive = between -30% and -50%; inactive = -30% or higher. The list comes from a sample in which actives are over-represented; it also holds similar structures and randomly drawn compounds.

These compounds were tested against Phosphatidylinositol 5-phosphate 4-kinase type-2 alpha (Homo sapiens) (UniProt P48426) (assay: qHTS for Inhibitors of phosphatidylinositol 5-phosphate 4-kinase (PI5P4K)). Settings: PI5P4Kalpha enzyme, ADP-Glo luminescence, 60 min; hits give low values.
How it was run: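 PI5P4Kalpha ADP-Glo assay; 5 microM ATP final; 60 min RT reaction; HEPES pH 7.4/EGTA/CHAPS, 5% DMSO; controls lacking substrate or enzyme; luminescent end-point.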
% is set by controls: 0 for no effect and ±100 for the full control effect.
Note: value at the top dose of about 77 µM.

Sequence of Phosphatidylinositol 5-phosphate 4-kinase type-2 alpha (Homo sapiens) (P48426 whole entry, looked up): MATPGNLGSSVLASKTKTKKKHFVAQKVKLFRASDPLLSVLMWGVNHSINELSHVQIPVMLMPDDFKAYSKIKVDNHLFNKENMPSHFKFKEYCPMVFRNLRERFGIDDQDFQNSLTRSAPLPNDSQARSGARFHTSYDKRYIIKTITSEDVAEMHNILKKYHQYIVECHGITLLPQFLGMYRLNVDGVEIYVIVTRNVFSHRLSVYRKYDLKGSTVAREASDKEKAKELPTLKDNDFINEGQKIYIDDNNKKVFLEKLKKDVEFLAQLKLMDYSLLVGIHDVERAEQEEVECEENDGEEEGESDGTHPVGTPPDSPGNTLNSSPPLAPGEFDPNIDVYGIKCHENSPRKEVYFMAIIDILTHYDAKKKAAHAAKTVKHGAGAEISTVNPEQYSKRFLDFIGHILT

Max response, inactive:
COc1ccc(C(C(=O)Nc2c(C)cccc2C)N2CCN(c3ccc(C)cc3)CC2)cc1 (stereo not given) 5.89%
Nc1c(NCCc2ccccc2)c2ccccc2oc1=O -0.531%
COc1cc2ccccc2cc1C(=O)Nc1ccc(N2CCOCC2)cc1 5.82%
Cc1ccc(/C=N/NC(=S)NC2CCCCC2)o1 -0.109%
O=C(OCc1ccccc1)N1CCC2CC1c1ccc(-c3ccc4c(c3)OCO4)cc12 (stereo not given) 14.4%
O=C(Nc1ccc2ccccc2c1[N+](=O)[O-])c1ccccc1 -2.74%
CC(=O)c1cccc(-c2cnc3c(NC=O)cc(-c4ccccc4Oc4ccccc4)cn23)c1 -13%
CCC(C(=O)Nc1c(C)cccc1C)n1c(-c2cc(C)cs2)nc2ccccc21 (stereo not given) 0.0253%
Cc1ccccc1Nc1nnc(SCC(=O)c2cc3ccccc3o2)s1 -19.3%
O=c1[nH]c2cccnc2n1-c1ccc([N+](=O)[O-])cc1 3.06%
CCOc1ccccc1Nc1ccc(C(=O)O)cc1[N+](=O)[O-] -1.68%
COc1ccc(C(C(=O)NCc2ccccc2)n2c(=O)c(-c3ccccc3)nc3ccccc32)cc1 (stereo not given) 7.1%
COCCNc1nc(Nc2ccccc2Cl)c2sc(-c3ccccc3)cc2n1 -2.99%
CCOC(=O)[C@]12CCCC=C1N(CCC1=CCCCC1)C(=O)[C@H](CC(=O)NCCCCc1ccccc1)C2 0.467%
O=C(N/N=C/c1ccco1)c1csc2c1CCCC2 -21.6%
CN(Cc1ccccc1F)c1cc2c(c3c1ccn3C)C1CCC2O1 (stereo not given) -0.125%
O=[N+]([O-])c1cccc(/C([O-])=C(/C(=S)Nc2ccccc2F)[n+]2ccccc2)c1 -1.12%
COc1ccc(CCCNC(=O)C2Cc3c(-c4cccc(C(N)=O)c4)ccnc3O2)cc1 (stereo not given) -10.3%
COc1ccc(NC(=O)C2Cc3c(-c4ccc(Cl)cc4)ccnc3O2)cc1 (stereo not given) -2.22%
CCOC(=O)[C@]12CCC=C1N(Cc1cccc3ccccc13)C(=O)[C@H](CC(=O)NCc1cccc(C(F)(F)F)c1)C2 11%
C/C(=N\NC(=O)c1ccc2ccccc2c1)c1cccnc1 -3.12%
COCCN1C(=O)N[C@@H](c2ccccc2)C(C(=O)OC)=C1C 3.31%
O=C(NC1=CC(=O)c2ccccc2C1=O)c1ccccc1 -2.02%
Cc1cccc(-c2cnc(C(O)c3ccc4ccccc4c3)[nH]2)c1 (stereo not given) -4.33%
O=C(NNC(=O)c1cc2c(s1)CCCC2)c1ccccc1 0.43%
CC(C)C1Cc2[nH][nH]c(=O)c2C(c2ccc(Cl)cc2)O1 (stereo not given) -8.68%
CCc1nc2c(OCc3ccc(Cl)cc3Cl)cccn2c1N(C)C(=O)C(C)C 2.81%
O=C1NC[C@H](CCCCN2C[C@H](Cc3ccc(O)cc3)N(CCc3ccccc3)C(=O)C2=O)N(CCc2ccccc2)C1=O -2.29%
CC(OC(=O)CNC(=O)c1ccc(Cl)c([N+](=O)[O-])c1)C(=O)NCc1ccco1 (stereo not given) -12%
Cc1ccc(OCc2n[nH]c(=S)n2-c2ccccc2)cc1 -0.211%
COC(=O)c1c(C)[nH]c(C)c1-c1ccc([N+](=O)[O-])cc1 8.82%
CC(=O)Nc1ccc(C=Cc2ccc([N+](=O)[O-])cc2)cc1 -5.32%
Cn1nnnc1SCC(=O)Nc1nc2ccccc2s1 5.87%
O=C(Nc1cc(Br)ccc1F)c1nc[nH]c1C(=O)NCc1ccccc1 32.1%
CCCCOCCCNC(=O)C[C@@H]1C[C@@]2(C(=O)OCC)CCCC=C2N(CCC2=CCCCC2)C1=O 1.62%
CCCCNC(=O)OC1CC2CC1[C@H]1CCCCN1C2=O (stereo not given in full) 2.78%
O=C(COc1ccc(Br)cc1)OCC(=O)c1ccc[nH]1 1.45%
COc1ccc(C(NC(=O)C2CCN(CCCc3ccccc3)CC2)c2cccs2)cc1 (stereo not given) -1.92%

Max response, active:
O=c1oc2cc(O)ccc2cc1-c1ccc(F)cc1 -58.1%
NS(=O)(=O)c1ccc(-c2ccc(/C=C3\SC(=O)NC3=O)o2)cc1 -52.9%
CCN1CCN(CCNC(=O)c2ccc3c(c2)NC(=O)/C(=C\c2cccc(Cl)c2)S3)CC1 -64.1%
CC[C@@H]1Cc2cc(O)ccc2C2=C1c1ccc(O)cc1C[C@H]2CC -54.7%
Cn1c(=O)[nH]c(=O)c2c1[nH]c(=S)n2Cc1ccccc1 -85.5%
CCCc1[nH]nc2c1C(C1CC=CCC1)C(C#N)=C(N)O2 (stereo not given) -60.2%
O=C(/C=C/c1c(F)cccc1Cl)Nc1nn[nH]n1 -56.7%
